Measurements from PubChem BioAssay AID1159580 (chemical genetic matrix, 2015).
About 2,000 (36%) of roughly 5,500 compounds were called active. About 18% were inconclusive and are not listed. No stated cut-off is given here; in the data, active means normalized growth mostly below about 0.91 (no sharp cut-off); inconclusive means no clear call, values can overlap the other calls; inactive means mostly above about 0.92. This is one part of the list.

Experiment: chemical genetic growth profiling, strain panel (AID 1159580);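 further: tested at 20 µM; growth read once vehicle control cultures reached saturation at 30 °C; 1 = growth at the plate median or of vehicle wells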
Details: growth OD
[1] = S. cerevisiae deletion strains, locus YDL101C, strain DUN1, stronger effect = lower value
[2] = S. cerevisiae deletion strains, locus YHR030C, strain SLT2, stronger effect = lower value

Measured: normalized growth

CCOC(=O)c1cnc2n(c1=O)CCS2
inactive: S. cerevisiae deletion strains, locus YAL013W, strain DEP1, stronger effect = lower value 1.02 | S. cerevisiae deletion strains, locus YBR229C, strain ROT2, stronger effect = lower value 0.997 | [1] 1.05 | S. cerevisiae deletion strains, locus YDR150W, strain NUM1, stronger effect = lower value 0.965 | S. cerevisiae deletion strains, locus YEL061C, strain CIN8, stronger effect = lower value 1.04 | S. cerevisiae deletion strains, locus YGR078C, strain PAC10, stronger effect = lower value 1.04 | [2] 1.1 | S. cerevisiae deletion strains, locus YHR087W, strain rtc3, stronger effect = lower value 1.02 | S. cerevisiae deletion strains, locus YJR043C, strain POL32, stronger effect = lower value 0.999 | S. cerevisiae deletion strains, locus YJR075W, strain HOC1, stronger effect = lower value 1.01 | S. cerevisiae deletion strains, locus YKL190W, strain CNB1, stronger effect = lower value 0.996 | S. cerevisiae deletion strains, locus YLR039C, strain RIC1, stronger effect = lower value 0.99 | S. cerevisiae deletion strains, locus YLR058C, strain SHM2 (second series), stronger effect = lower value 0.995 | S. cerevisiae deletion strains, locus YLR085C, strain ARP6, stronger effect = lower value 1.06 | S. cerevisiae deletion strains, locus YLR262C, strain YPT6, stronger effect = lower value 0.996 | S. cerevisiae deletion strains, locus YMR219W, strain ESC1, stronger effect = lower value 0.999 | S. cerevisiae deletion strains, locus YMR263W, strain SAP30, stronger effect = lower value 1 | S. cerevisiae deletion strains, locus YNL128W, strain TEP1, stronger effect = lower value 0.997 | S. cerevisiae deletion strains, locus YNL153C, strain GIM3, stronger effect = lower value 1.02 | S. cerevisiae deletion strains, locus YNL298W, strain CLA4 (second series), stronger effect = lower value 1.03 | S. cerevisiae deletion strains, locus YNL322C, strain KRE1, stronger effect = lower value 1.01 | S. cerevisiae deletion strains, locus YNR030W, strain Alg12, stronger effect = lower value 1.08 | S. cerevisiae deletion strains, locus YOL006C, strain TOP1, stronger effect = lower value 1.07 | S. cerevisiae deletion strains, locus YPL055C, strain LGE1, stronger effect = lower value 0.987 | S. cerevisiae deletion strains, locus YPL241C, strain CIN2, stronger effect = lower value 1.01 | S. cerevisiae deletion strains, locus YPR135W, strain CTF4, stronger effect = lower value 1.12 | S. cerevisiae strains, strain wild type, stronger effect = lower value 0.975
active: S. cerevisiae deletion strains, locus YML094W, strain GIM5, stronger effect = lower value 1.13 [resistant]

O=C(NNc1cc(C(F)(F)F)cc(C(F)(F)F)c1)c1cnc2n(c1=O)CCS2
inactive: S. cerevisiae deletion strains, locus YAR019C, strain CDC15, stronger effect = lower value 0.985 | S. cerevisiae deletion strains, locus YBL105C, strain PKC1, stronger effect = lower value 0.987 | S. cerevisiae deletion strains, locus YBR135W, strain CKS1, stronger effect = lower value 0.99 | S. cerevisiae deletion strains, locus YBR136W, strain MEC1, stronger effect = lower value 0.983 | S. cerevisiae deletion strains, locus YBR160W, strain CDC28, stronger effect = lower value 0.99 | S. cerevisiae deletion strains, locus YDL017W, strain CDC7, stronger effect = lower value 0.986 | S. cerevisiae deletion strains, locus YDL028C, strain MPS1, stronger effect = lower value 0.991 | [1] 0.983 | S. cerevisiae deletion strains, locus YDL108W, strain KIN28, stronger effect = lower value 1 | S. cerevisiae deletion strains, locus YDL132W, strain cdc53, stronger effect = lower value 0.998 | S. cerevisiae deletion strains, locus YDL214C, strain PRR2, stronger effect = lower value 0.992 | S. cerevisiae deletion strains, locus YDR052C, strain DBF4, stronger effect = lower value 0.991 | S. cerevisiae deletion strains, locus YDR054C, strain cdc34, stronger effect = lower value 0.993 | S. cerevisiae deletion strains, locus YDR226W, strain ADK1, stronger effect = lower value 0.987 | S. cerevisiae deletion strains, locus YDR477W, strain SNF1, stronger effect = lower value 0.994 | S. cerevisiae deletion strains, locus YER123W, strain YCK3, stronger effect = lower value 0.936 | S. cerevisiae deletion strains, locus YER133W, strain GLC7, stronger effect = lower value 0.977 | S. cerevisiae deletion strains, locus YFL009W, strain cdc4, stronger effect = lower value 0.987 | S. cerevisiae deletion strains, locus YFL029C, strain CAK1, stronger effect = lower value 1 | S. cerevisiae deletion strains, locus YFR003C, strain YPI1, stronger effect = lower value 0.999 | S. cerevisiae deletion strains, locus YFR019W, strain FAB1, stronger effect = lower value 0.982 | S. cerevisiae deletion strains, locus YFR028C, strain CDC14, stronger effect = lower value 0.983 | S. cerevisiae deletion strains, locus YGR040W, strain KSS1, stronger effect = lower value 1 | S. cerevisiae deletion strains, locus YGR052W, strain FMP48, stronger effect = lower value 1.03 | S. cerevisiae deletion strains, locus YGR092W, strain DBF2, stronger effect = lower value 0.961 | [2] 0.939 | S. cerevisiae deletion strains, locus YHR079C, strain IRE1, stronger effect = lower value 0.972 | S. cerevisiae deletion strains, locus YHR082C, strain KSP1, stronger effect = lower value 1.01 | S. cerevisiae deletion strains, locus YHR205W, strain SCH9, stronger effect = lower value 0.938 | S. cerevisiae deletion strains, locus YIL147C, strain SLN1, stronger effect = lower value 0.988 | S. cerevisiae deletion strains, locus YJL095W, strain BCK1, stronger effect = lower value 0.98 | S. cerevisiae deletion strains, locus YJL128C, strain PBS2, stronger effect = lower value 1.02 | S. cerevisiae deletion strains, locus YJL157C, strain FAR1, stronger effect = lower value 0.996 | S. cerevisiae deletion strains, locus YJR016C, strain ILV3, stronger effect = lower value 0.99 | S. cerevisiae deletion strains, locus YJR066W, strain TOR1 (second series), stronger effect = lower value 0.995 | S. cerevisiae deletion strains, locus YJR066W, strain TOR1, stronger effect = lower value 0.974 | S. cerevisiae deletion strains, locus YKL048C, strain ELM1, stronger effect = lower value 0.971 | S. cerevisiae deletion strains, locus YKL067W, strain YNK1, stronger effect = lower value 0.995 | S. cerevisiae deletion strains, locus YKL101W, strain HSL1, stronger effect = lower value 1.01 | S. cerevisiae deletion strains, locus YKL193C, strain SDS22, stronger effect = lower value 0.986 | S. cerevisiae deletion strains, locus YKL203C, strain TOR2, stronger effect = lower value 1.03 | S. cerevisiae deletion strains, locus YLR113W, strain HOG1, stronger effect = lower value 0.883 | S. cerevisiae deletion strains, locus YLR133W, strain CKI1, stronger effect = lower value 1.01 | S. cerevisiae deletion strains, locus YLR403W, strain SFP1, stronger effect = lower value 0.99 | S. cerevisiae deletion strains, locus YML070W, strain DAK1, stronger effect = lower value 0.973 | S. cerevisiae deletion strains, locus YMR001C, strain CDC5, stronger effect = lower value 0.995 | S. cerevisiae deletion strains, locus YMR205C, strain PFK2 (second series), stronger effect = lower value 1.01 | S. cerevisiae deletion strains, locus YMR277W, strain FCP1, stronger effect = lower value 0.992 | S. cerevisiae deletion strains, locus YNL006W, strain LST8, stronger effect = lower value 1 | S. cerevisiae deletion strains, locus YNL020C, strain ARK1, stronger effect = lower value 1 | S. cerevisiae deletion strains, locus YNL161W, strain CBK1, stronger effect = lower value 0.98 | S. cerevisiae deletion strains, locus YNL183C, strain NPR1, stronger effect = lower value 0.962 | S. cerevisiae deletion strains, locus YNL207W, strain RIO2, stronger effect = lower value 0.996 | S. cerevisiae deletion strains, locus YNL222W, strain SSU72, stronger effect = lower value 0.988 | S. cerevisiae deletion strains, locus YNL307C, strain MCK1 (second series), stronger effect = lower value 0.935 | S. cerevisiae deletion strains, locus YOL078W, strain AVO1, stronger effect = lower value 0.992 | S. cerevisiae deletion strains, locus YOL136C, strain PFK27, stronger effect = lower value 0.971 | S. cerevisiae deletion strains, locus YOR061W, strain CKA2, stronger effect = lower value 1.02 | S. cerevisiae deletion strains, locus YOR119C, strain RIO1, stronger effect = lower value 0.983 | S. cerevisiae deletion strains, locus YOR231W, strain MKK1, stronger effect = lower value 0.979 | S. cerevisiae deletion strains, locus YOR329C, strain SCD5, stronger effect = lower value 0.983 | S. cerevisiae deletion strains, locus YPL031C, strain PHO85, stronger effect = lower value 0.983 | S. cerevisiae deletion strains, locus YPL153C, strain RAD53, stronger effect = lower value 0.986 | S. cerevisiae deletion strains, locus YPL204W, strain HRR25, stronger effect = lower value 0.982 | S. cerevisiae deletion strains, locus YPL209C, strain IPL1, stronger effect = lower value 0.984 | S. cerevisiae deletion strains, locus YPL256C, strain CLN2, stronger effect = lower value 0.936 | S. cerevisiae deletion strains, locus YPR025C, strain CCL1, stronger effect = lower value 0.972 | S. cerevisiae deletion strains, locus YPR106W, strain ISR1, stronger effect = lower value 0.995 | S. cerevisiae deletion strains, locus YPR111W, strain DBF20, stronger effect = lower value 0.997 | S. cerevisiae deletion strains, strain NNK1, stronger effect = lower value 0.988 | S. cerevisiae deletion strains, strain TSCII, stronger effect = lower value 0.987
